High-throughput results deposited in PubChem BioAssay by several laboratories.
Shown are actives, neighbours in structure and some others; about 3.2% of the full set was active somewhere.
PrPC surface inh – inhibitors of human cell surface prion protein PrPC, primary screen, cell-based, TR-FRET; Major prion protein (Homo sapiens), P04156; TR-FRET read-out; inhibition, % at 13.8 µM; actives 0.43% (n = 370,000); AID 720596, 2013; in the data active means inhibition above about 24%; further: 0% = median of the test wells and 100% = reference compound wells
Y pestis TopoI – Yersinia pestis topoisomerase I inhibitors, primary screen, biochemical, cleavage product accumulation, plate reader, single point; activity, % at 10 µM; AID 504884, 2011; Y. pestis Topo-I cleavage product accumulation; DNA topoisomerase I (Yersinia pestis CO92); actives 0.064% (n = 360,000); in the data active means activity above about 50%, passing the limit was not always enough
GDH-TPI counter – GDH-TPI coupling enzyme inhibitors, primary screen, artefact control for M. tuberculosis FBA inhibitor project, biochemical, absorbance, full deck. GDH-TPI coupled enzyme counterscreen, NADH absorbance. inhibition, % at 4.8 µM. actives 1.2% (n = 360,000); in the data active means inhibition above about 30%;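 further: 0% = DMSO wells and 100% = wells lacking the enzyme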
TcdB inh – TcdB glycohydrolase inhibitors, primary screen, biochemical, single point, plate reader; TcdB glycohydrolase enzymatic assay; inhibition, % at 9.99 µM; actives 0.24% (n = 350,000); AID 652162, 2013; in the data active means inhibition above about 10%
Mtb FBA inh – Mtb FBA enzyme inhibitors, primary screen, biochemical, fluorescence, strain H37Rv; Fructose-bisphosphate aldolase (Mycobacterium tuberculosis (strain ATCC 25618 / H37Rv)), …; purified M. tuberculosis FBA, fluorescence read-out; inhibition, % at 1 µM; actives 2.3% (n = 360,000); AID 588726, 2011; in the data active means inhibition above about 27%;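 further: 0% = vehicle and 100% = reference inhibitor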
Target sequence (P9WQA3 whole entry, looked up): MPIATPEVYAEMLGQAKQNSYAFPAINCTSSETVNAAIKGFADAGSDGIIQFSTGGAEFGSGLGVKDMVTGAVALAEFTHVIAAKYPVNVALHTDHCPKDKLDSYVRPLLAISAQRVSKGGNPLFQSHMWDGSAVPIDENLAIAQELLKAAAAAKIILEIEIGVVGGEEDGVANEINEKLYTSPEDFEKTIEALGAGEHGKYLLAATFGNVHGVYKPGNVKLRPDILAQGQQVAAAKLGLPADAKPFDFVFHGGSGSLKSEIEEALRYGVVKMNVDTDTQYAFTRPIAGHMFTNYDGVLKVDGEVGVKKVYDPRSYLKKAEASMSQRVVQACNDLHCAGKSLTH
Starred values were filed as active, the others as inactive.

What do the screens show for `Cc1ccc(C(=O)NC(=S)Nc2ccc(-c3ccc(CO)o3)cc2)cc1`?
PrPC surface inh: 6; Y pestis TopoI: -10; GDH-TPI counter: 10; TcdB inh: 0; Mtb FBA inh: 1

Results for C[C@H]1CN([C@@H](C)CO)C(=O)c2cccc(NC(=O)C3CC3)c2O[C@@H]1CN(C)C(=O)NC1CCCCC1 ?
TcdB inh: -3

Results for Cc1ccc(N/C=C(\C#N)c2ccc(OCCCF)cc2)cc1 ?
PrPC surface inh: 3; Y pestis TopoI: 11; GDH-TPI counter: 41*; Mtb FBA inh: 1

What do the screens show for `Cc1ccc(-c2nnc(Nc3ccc(C(=O)N(C)C)cc3)c3ccccc23)cc1S(=O)(=O)NC(C)(C)CO`?
PrPC surface inh: -17; Y pestis TopoI: 15; GDH-TPI counter: 37*; TcdB inh: 1; Mtb FBA inh: -1

How did COc1ccc(/C=N/NC(=O)c2nc(-c3ccccc3)cc(-c3ccccc3)n2)cc1 do in these assays?
PrPC surface inh: 0; Y pestis TopoI: 34; GDH-TPI counter: 32*; Mtb FBA inh: 1

How did Cc1cc(N/N=C/c2ccc(O)cc2)c2cccc(C)c2n1 do in these assays?
PrPC surface inh: -18; Y pestis TopoI: -36; GDH-TPI counter: 21; TcdB inh: 11*; Mtb FBA inh: -3

How did COc1ccc(-c2cnc3c(c2)C(=O)N([C@H](C)CO)C[C@H](C)[C@@H](CN(C)C(=O)C2CCCCC2)O3)cc1 do in these assays?
TcdB inh: -1

How did CCCCOc1ccc(/C=C/C(=O)Nc2ccc(C(N)=O)cc2)cc1 do in these assays?
PrPC surface inh: 11; Y pestis TopoI: 0; GDH-TPI counter: 16; Mtb FBA inh: -1

Results for COc1ccccc1NC(=O)c1c(NC(=O)CCC(=O)O)sc2c1CCCCC2 ?
PrPC surface inh: -5; Y pestis TopoI: 4; GDH-TPI counter: 31*; TcdB inh: 1; Mtb FBA inh: 10

How did COc1cc(C2Oc3cc(C4Oc5cc(O)cc(O)c5C(=O)C4O)ccc3OC2CO)ccc1O (stereo unspecified) do in these assays?
PrPC surface inh: -7; Y pestis TopoI: 7; GDH-TPI counter: 36*; TcdB inh: 2; Mtb FBA inh: -2

How did O=[N+]([O-])c1ccc(C=NNC(=S)NN=Cc2ccc([N+](=O)[O-])cc2)cc1 do in these assays?
PrPC surface inh: -24; Y pestis TopoI: -18; GDH-TPI counter: 31*; TcdB inh: -1; Mtb FBA inh: -1

How did CC(Oc1ccc(Cl)cc1Cl)C(=O)NCc1ccncc1 (stereo unspecified) do in these assays?
PrPC surface inh: 6; Y pestis TopoI: 5; GDH-TPI counter: 8; Mtb FBA inh: 0

How did Cc1ccc(-n2c(=O)c(C#N)cc3c(=O)n4ccccc4nc32)cc1 do in these assays?
PrPC surface inh: -6; Y pestis TopoI: -4; GDH-TPI counter: 3; Mtb FBA inh: 149*

What do the screens show for `O=C(N/N=C/c1cc(Br)c(O)c(Br)c1)C1CC1`?
PrPC surface inh: 3; Y pestis TopoI: 5; GDH-TPI counter: 31*; TcdB inh: 2; Mtb FBA inh: 3

What do the screens show for `O=c1c(OC2OC(CO)C(O)C(O)C2O)c(-c2ccc(O)c(O)c2)oc2cc(O)cc(O)c12` (stereo unspecified)?
PrPC surface inh: -5; Y pestis TopoI: 0; GDH-TPI counter: 14; TcdB inh: 14*; Mtb FBA inh: -4

How did Cc1ccc(OCCn2c(C)c(/C=N/n3cnnc3)c3ccccc32)cc1 do in these assays?
PrPC surface inh: 1; Y pestis TopoI: 25; GDH-TPI counter: 31*; Mtb FBA inh: 2

How did CCCN(CCC)CCCNC(=O)c1cc2c(-c3ccc(OC)c(OC)c3)nn(C)c2s1 do in these assays?
PrPC surface inh: -12; Y pestis TopoI: -2; GDH-TPI counter: 11; TcdB inh: 3; Mtb FBA inh: 3

Results for Cc1ccccc1-n1c2nc(=O)n(C)c(=O)c-2cc2ccccc21 ?
PrPC surface inh: -17; Y pestis TopoI: 4; GDH-TPI counter: 21; TcdB inh: 1; Mtb FBA inh: 131*

What do the screens show for `Cc1cc(=O)oc2cc(OCC(=O)N3C[C@H]4C[C@@H](C3)c3cccc(=O)n3C4)ccc12`?
PrPC surface inh: 0; Y pestis TopoI: 1; GDH-TPI counter: -6; TcdB inh: 4; Mtb FBA inh: 6

What do the screens show for `CCCCN(CCCNC(=O)c1c(C)cc(=O)oc1C)c1ccccc1`?
PrPC surface inh: 0; Y pestis TopoI: 39; GDH-TPI counter: 5; Mtb FBA inh: -1

What do the screens show for `CCOc1cc(/C=C/C(=O)c2ccc(O)cc2)ccc1OCC(=O)N(C)C`?
PrPC surface inh: -1; Y pestis TopoI: 2; GDH-TPI counter: 47*; Mtb FBA inh: -3

How did CCOc1ccc(NC(=O)c2ccc(CC)s2)c([N+](=O)[O-])c1 do in these assays?
PrPC surface inh: -9; Y pestis TopoI: 5; GDH-TPI counter: 7; TcdB inh: 10*; Mtb FBA inh: -4

Results for C=CCN1CCc2c(cc(O)c(O)c2Cl)C(c2ccccc2)C1 (stereo unspecified) ?
PrPC surface inh: 10; Y pestis TopoI: 8; GDH-TPI counter: 4; TcdB inh: 4; Mtb FBA inh: -2

What do the screens show for `COc1ccc(NC(=O)N(C)C[C@H]2OCc3cn(nn3)CCCC(=O)N([C@H](C)CO)C[C@H]2C)cc1`?
TcdB inh: 1

How did CCN(CC)N=Nc1[nH]nc2nc(C)cc(C)c12 do in these assays?
PrPC surface inh: 0; Y pestis TopoI: 5; GDH-TPI counter: 32*; Mtb FBA inh: -9

What do the screens show for `Cc1ccc2nc(-c3ccc(NC(=O)C(C)Sc4nncs4)cc3)sc2c1` (stereo unspecified)?
PrPC surface inh: 16; Y pestis TopoI: 4; GDH-TPI counter: 34*; TcdB inh: -1; Mtb FBA inh: 15

Results for CCC(=O)Nc1ccc2c(c1)OC[C@H](C)N(Cc1cccc(F)c1)C[C@H](C)[C@@H](OC)CN(C)C2=O ?
TcdB inh: 0

What do the screens show for `COc1cc(/C=C(/C#N)C(=O)c2c(C)[nH]c3ccccc23)ccc1OCC#N`?
PrPC surface inh: 0; Y pestis TopoI: -13; GDH-TPI counter: 38*; TcdB inh: -1; Mtb FBA inh: 3

Results for CCOC(=O)c1oc2c(CN3CCN(C)CC3)c(O)c(CC)cc2c(=O)c1-c1nc2ccccc2s1 ?
PrPC surface inh: -3; Y pestis TopoI: 0; GDH-TPI counter: 5; TcdB inh: 0; Mtb FBA inh: 1

Results for CN(C)c1ccc(/C=C(/NC(=O)c2ccccc2)C(=O)NCCCn2ccnc2)cc1 ?
Y pestis TopoI: 0; GDH-TPI counter: 33*; Mtb FBA inh: -4

What do the screens show for `CC(=O)c1cccc(NC(=O)C(OC(=O)c2cccc(S(=O)(=O)N(C)c3ccccc3)c2)c2ccccc2)c1` (stereo unspecified)?
PrPC surface inh: 7; Y pestis TopoI: 2; GDH-TPI counter: 3; TcdB inh: 0; Mtb FBA inh: -1

Results for Cc1ccc(/C=N/NC(=O)c2ccc3ccccc3c2)s1 ?
PrPC surface inh: 5; Y pestis TopoI: 16; GDH-TPI counter: 32*; TcdB inh: 1; Mtb FBA inh: -1

How did COc1cc2c(cc1OC)-c1cc(Nc3cccc(F)c3)nc(=O)n1CC2 do in these assays?
PrPC surface inh: 9; Y pestis TopoI: 3; GDH-TPI counter: 34*; TcdB inh: 0; Mtb FBA inh: -2
